Screening data deposited in PubChem BioAssay by Broad Institute.
YB-1 expr inh: YB-1 expression inhibition | U2OS, qRT-PCR YB-1 vs CDIP delta delta Cp, 16 h; active compounds read high; zero = DMSO, each unit about twofold | delta delta Cp (YB-1 minus CDIP) (test concentration not listed) | AID 434959 | hit rate 0.37% among 30,000;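 active means delta delta Cp rounded down to an integer at or above 3, about 3 SD of DMSO wells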;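 further: higher means less YB-1 transcript or more CDIP transcript relative to DMSO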
MITF inhib: MITF inhibition; TRPM1 promoter luciferase, luminescence, 24 h; inhibition, % (test concentration not listed); hit rate 0.28% among 37,000; AID 2240; in the data active means inhibition above about 85%; inconclusive means no clear call, values can overlap the other calls; inactive means below about 68%;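 further: human melanocyte line stably carrying TRPM1 promoter luciferase reporter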
NOMO-1 viab: STK33 inhibitor candidate reducing NOMO-1 cell viability. hit rate 7.5% among 37,000. inhibition, % (no concentration beside the values). AID 2330. NOMO-1 AML viability, CellTiter-Glo luminescence, 72 h; in the data active means inhibition above about 80%; inconclusive means no clear call, values can overlap the other calls
Shh pathway inh: blocks Sonic Hedgehog signaling. Shh-LIGHT2 Gli-luciferase reporter, 30 h. inhibition, % (no concentration beside the values). hit rate 2.1% among 22,000;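 active means mean inhibition across valid replicates above about 65%, limit read from the data; inconclusive means mean under the limit, yet half or more replicates past it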;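 further: pathway switched on by Shh-conditioned medium diluted 1 in 25 in low serum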
PD-1 reverse act: activators reversing PD-1 mediated T-cell inhibition. primary human CD4 T cells, PD-L1 beads, CellTiter-Glo 96 h. activation, % (test concentration not listed). 29,000 tested, under 10 active; call rule not given here
Numbers stand for hits; n = inactive; u = inconclusive; x = not tested or not shown. Rows were chosen to be rich in hits. Some 7.4% of all compounds tested hit in one or more screens of this group.

SMILES	YB-1 expr inh	MITF inhib	NOMO-1 viab	Shh pathway inh	PD-1 reverse act
COc1cc([N+](=O)[O-])ccc1NC(=O)CS(=O)(=O)Cc1ccccc1	x	n	n	x	n
C(=Nc1ccc2ccccc2c1)Nc1ccc2ccccc2c1	n	n	n	n	n
C/C=C(\C)C(=O)OC1CCC(=O)OC1/C=C/C(O)C(C)O (configuration not stated)	n	n	n	n	n
CC(O)c1ccc2ccccc2c1 (configuration not stated)	n	n	n	n	n
C[C@@H]1CCCCO[C@@H](CN(C)Cc2ccc3c(c2)OCO3)[C@@H](C)CN([C@H](C)CO)C(=O)c2cc(N(C)C)ccc2O1	n	n	n	n	x
CCOC(=O)c1c(NC(=O)c2nc3nc(C)cc(C(F)F)n3n2)sc2c1CCCC2	x	n	n	x	n
COc1ccc([N+](=O)[O-])cc1NC(=O)CCN1CCN(c2cccc(C(F)(F)F)c2)CC1	x	n	n	x	n
C[C@@H]1CN([C@H](C)CO)C(=O)Cc2cc(NC(=O)NC3CCCCC3)ccc2O[C@H]1CN(C)Cc1ccc(C(F)(F)F)cc1	n	n	93	n	x
COc1ccc(S(=O)(=O)Nc2ccc3c(c2)CC(=O)N([C@@H](C)CO)C[C@H](C)[C@@H](CN(C)Cc2ccc(-c4ccccc4)cc2)O3)cc1	n	n	125	n	x
COc1ccc(CCNC(=O)c2c(-c3c(F)cccc3Cl)noc2C)cc1OC	x	n	n	x	n
COC(=O)COc1cccc(NC(=O)c2ccc(Br)cc2)c1	x	n	119	x	n
O=C(CS(=O)c1ccccc1[N+](=O)[O-])Oc1ccc(Cl)cc1Cl (configuration not stated)	x	n	n	x	n
C[C@H]1CN([C@@H](C)CO)C(=O)c2cc(NS(=O)(=O)c3ccc(Cl)cc3)ccc2O[C@@H]1CN(C)Cc1ccc(C(F)(F)F)cc1	n	n	111	n	n
C[C@@H]1CN([C@H](C)CO)C(=O)Cc2cc(NC(=O)Nc3ccc(C(F)(F)F)cc3)ccc2O[C@@H]1CN(C)Cc1ccc2c(c1)OCO2	n	n	115	n	n
O=C(CC(Sc1ccccc1C(=O)O)c1ccc(F)cc1)c1ccc(F)cc1 (configuration not stated)	n	n	117	n	n
C[C@H](CO)N1C[C@H](C)[C@H](CN(C)Cc2ccc3c(c2)OCO3)Oc2ccc(NC(=O)Nc3ccc(C(F)(F)F)cc3)cc2CC1=O	n	n	124	n	n
CN1C(=O)c2ccccc2-n2c(nc3ccccc3c2=O)[C@@]12O[C@H]2c1ccccc1	n	n	104	n	n
O=c1nc(Nc2ccc(OC(F)(F)F)cc2)oc2ccccc12	n	n	n	n	n
FC(F)(F)c1ccc(-c2nnc(SCc3ccncc3)n2Cc2ccco2)cc1	n	n	n	x	n
COc1ccc(N(C(=O)c2ccccc2)S(=O)(=O)c2cc(OC)ccc2OC)cc1	x	n	n	x	n
C[C@H]1CN([C@@H](C)CO)C(=O)c2cc(NC(=O)NC3CCCCC3)ccc2O[C@@H]1CN(C)Cc1ccc2c(c1)OCO2	n	n	n	n	n
C[C@@H]1CN([C@H](C)CO)C(=O)Cc2cc(NC(=O)Nc3ccc(C(F)(F)F)cc3)ccc2O[C@H]1CN(C)S(=O)(=O)c1ccccc1	n	n	n	n	n
C[C@@H]1CN([C@H](C)CO)C(=O)c2cccc(NC(=O)Nc3ccc4c(c3)OCO4)c2O[C@H]1CN(C)Cc1ccc(Cl)c(Cl)c1	n	n	87	n	n
C[C@@H]1CN([C@H](C)CO)C(=O)c2cccc(NC(=O)Nc3ccc(C(F)(F)F)cc3)c2O[C@H]1CN(C)Cc1ccc(-c2ccccc2)cc1	n	n	110	n	x
CC(C)CC(C(=O)c1ccccc1)c1ccccc1 (configuration not stated)	n	n	n	n	n
SMILES	YB-1 expr inh	MITF inhib	NOMO-1 viab	Shh pathway inh	PD-1 reverse act
COc1ccc(C(=O)CSc2n[nH]c(-c3ccccc3)n2)cc1[N+](=O)[O-]	x	n	n	x	n
O=C(CCN1C(=O)C2C3c4ccccc4C(c4ccccc43)C2C1=O)Oc1cccc2cccnc12 (configuration not stated)	x	n	118	x	n
COc1ccc(NC(=O)Nc2ccc3c(c2)CC(=O)N([C@H](C)CO)C[C@H](C)[C@H](CN(C)Cc2ccc(Oc4ccccc4)cc2)O3)cc1	n	n	u	n	n
CN(CCOC(=O)Nc1cccc(Cl)c1)c1ccc(C#N)cn1	n	n	n	n	n
C[C@@H]1CN([C@@H](C)CO)C(=O)c2cccc(NC(=O)Nc3ccc4c(c3)OCO4)c2O[C@@H]1CN(C)Cc1ccc(Cl)c(Cl)c1	n	n	n	n	n
O=C(CC1Nc2cccc3cccc(c23)NC1=O)Nc1ccc([N+](=O)[O-])cc1 (configuration not stated)	x	n	124	x	n
CC(C)S(=O)(=O)c1csc(C(=O)OCC(=O)c2ccc(Cl)cc2)c1N	n	n	n	x	n
N/C(=N\O)c1ccc(Cl)cc1	n	n	n	n	n
